AMA1-RON2 inh: qHTS for Inhibitors of AMA1-RON; Towards Development of Antimalarial Drug Lead: Primary Screen; Plasmodium falciparum AMA1 (3D7) - RON2 peptide interaction; AlphaScreen AMA1-biotinylated RON2 peptide binding; Potency, µM (doses to about 58.2 µM), for inactives: at the highest dose activity change, negative = inhibition, most hits filed as inhibitors; hit rate 0.2% among 360,000; AID 720542, 2013;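 also: 0% = vehicle wells and -100% = peptide control; nearly all actives have a fitted effect of over 45% in size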
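AMA1 (3D7) with his tag at 25 nM final met compounds first, then biotinylated RON2 peptide at 25 nM; detection used donor plus acceptor beads, 10 µg/mL apiece, read by AlphaScreen after 30 min at room temperature.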
Pf growth 48h: Primary qHTS for delayed death inhibitors of the malarial parasite plastid, 48 hour incubation; P. falciparum luciferase growth in erythrocytes, 48 h; Potency, µM (top dose mostly 28.7 µM), for inactives: at the highest dose activity change, negative = inhibition, actives largely listed as inhibitors; hit rate 5.9% among 310,000; AID 504832, 2011; also: % is scaled to controls: 0 for no effect and ±100 for the full control effect
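Firefly luciferase activity from engineered P. falciparum reports growth; inhibitors lower the luminescent signal. Cultures contained 2% hematocrit erythrocytes at 0.1% final parasitemia.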
HCV inhibitor: qHTS Assay for Inhibitors of Hepatitis C Virus (HCV). hit rate 3.4% among 340,000. Potency, µM (titrated, usually from 41.8 µM), without a hit: top-dose activity change, negative = inhibition, actives largely listed as inhibitors. AID 651820, 2012. Huh7.5.1 HCVcc-Cre infection, luciferase reporter, 44 h; also: % is scaled to controls: 0 for no effect and ±100 for the full control effect
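Infectious HCVcc-Cre (~0.5 moi) was added to cells just after compound, with cells seeded 4 h earlier at 1,000 per well. Luciferase activity after 44 h culture reported infection; substrate was incubated 15 min at room temperature before reading.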
Pf growth 96h: Primary qHTS for delayed death inhibitors of the malarial parasite plastid, 96 hour incubation | P. falciparum luciferase reporter growth, 96 h | hit rate 6.9% among 320,000 | AID 504834, 2011 | Potency, µM (doses to about 28.7 µM), inactives show at the highest dose activity change, negative = inhibition, actives largely listed as inhibitors; also: % is scaled to controls: 0 for no effect and ±100 for the full control effect
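Erythrocytes infected with luciferase-expressing P. falciparum were dispensed at 2% hematocrit and 0.05% parasitemia (final), then incubated with compounds 96 hours at 37 C in 5% CO2. Luminescence after detection reagent addition reported growth.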
SARS PLP yeast: qHTS of Yeast-based Assay for SARS-CoV PLP. S. cerevisiae expressing SARS-CoV PLpro, growth rescue. Potency, µM (top dose mostly 32.9 µM), for inactives: at the highest dose activity, positive = growth rescue, hits mostly activators. hit rate 0.19% among 330,000; calls by dose curve; also: 0% is about no effect; nearly all actives have a fitted effect of over 55% in size
NS1 function inh: qHTS Assay for Inhibitors of Influenza NS1 Protein Function. AID 2326, 2010. hit rate 0.4% among 270,000. Potency, µM (series often up to 46.1 µM), inactives show at the highest dose activity, positive = more growth; calls by dose curve; also: actives are rising curves; nearly all actives have a fitted effect of over 50% in size
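Recovery from NS1-induced slow growth read by OD600 in budding yeast switched to galactose assay medium (pH 6.0, -URA) at 1:100 dilution. Compound 23 nl per well; the matching strain lacking NS1 serves as control.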
* = called active by the depositor; ? = inconclusive; · = no result given; ! = repeats disagree. This is a sample that favours compounds with a hit; in the whole collection about 12% have one here. Unless noted, calls follow the shape of the dose curve; as a rule, active = well fitted curve in the direction sought with a large enough effect; inconclusive = small, poorly fitted or top-dose-only effect, or another doubt; inactive = no such curve, though single readings can be large; an effect the other way counts as inactive or inconclusive. Potency is read from the fitted curve at half-maximal effect.

SMILES	AMA1-RON2 inh	Pf growth 48h	HCV inhibitor	Pf growth 96h	SARS PLP yeast	NS1 function inh
COc1ccc(Cl)cc1NC(=O)NNC(=O)c1ccccn1	96%	-23%	3%	10µM*	-2%	-21%
Cc1c(C)c2c(OCC(=O)Nc3ccc(CCO)cc3)cc3c(c2oc1=O)CCC(C)(C)O3	-1%	8.3µM*	?	13µM*	-2%	6%
CC1=C([N+](=O)[O-])C(c2cccc(Br)c2)C2=C(N1)c1ccccc1C2=O (configuration not stated)	-5%	4.7µM*	?	·	-17%	5%
COc1ccc(-c2csc(NC(=O)CS(=O)(=O)c3ccccc3)n2)cc1	-8%	?	?	?	0%	·
COc1cc(N)c(Cl)cc1C(=O)OCC(=O)N1c2ccccc2NC(=O)C1(C)C	40%	·	-23%	·	-8%	·
N#Cc1c(N)n(CCOC(=O)c2cccc([N+](=O)[O-])c2)c2nc3ccccc3nc12	39%	?	-16%	8.3µM*	4%	-2%
O=C(CSc1nnc(CNc2ccc(F)cc2)o1)N1c2ccccc2Sc2ccccc21	-18%	?	10µM*	?	-11%	-9%
COc1ccc(NC(=O)c2ccc(-c3ccc(-c4noc(C)n4)cc3C)cc2)cc1N1CCN(C)CC1	?	3.3µM*	?	2.6µM*	·	-17%
CCc1nnc(NC(=O)CN2CCN(c3nc(-c4ccccc4)cs3)CC2)s1	-6%	10µM*	-19%	9.3µM*	13%	-32%
Cn1c(=O)[nH]c(=O)c2c1nc(CN1CCN(c3cccc(Cl)c3)CC1)n2CCCc1ccccc1	5%	9.3µM*	4%	13%	1%	-93%
Cc1cccc(C)c1-n1c(C)cc(/C=N/NC(=O)c2ccncc2)c1C	0%	?	15%	?	1%	-15%
CC(NCC(=O)NC(=O)NCCC1=CCCCC1)c1ccc(S(N)(=O)=O)cc1 (configuration not stated)	?	·	10%	·	·	·
O=C(Cc1ccc(NC(=O)C2CCCN(C(=O)CCc3ccccc3)C2)cc1)Nc1cccc(C(=O)N2CCCCC2)c1 (configuration not stated)	4%	·	7.9µM*	·	·	·
CC(C)CNc1nc2c(c(=O)n(C)c(=O)n2C)n1Cc1cccc(Br)c1	0%	12µM*	8%	19%	2%	-3%
COC(=O)c1sc(=S)n(-c2ccccc2OC)c1N	1%	34%	-12%	?	-2%	11%
Cc1ccc(S(=O)(=O)N2CCN(C(=O)CSCc3ccc(C(C)C)cc3)CC2)cc1	-6%	9.3µM*	?	?	-4%	·
O=C(COc1cccc(C(F)(F)F)c1)Nc1cccc(S(=O)(=O)NC2=NCCCCC2)c1	-10%	·	?	·	·	·
COc1ccc(CN2CCC(n3nccc3NC(=O)CCOc3ccccc3)CC2)cc1C	14%	54%	?	?	?	-9%
CC(C)C1C(=O)N(Cc2cn(CCC3OCCO3)nn2)CCS(=O)(=O)N1Cc1ccc(-c2ccc(F)cc2Cl)cc1 (configuration not stated)	-6%	·	·	·	·	·
N#Cc1ccc(NC(=O)Cn2c3[n+](c4ccc(C(F)(F)F)cc42)CCCCC3)cc1	-6%	12µM*	26%	4.7µM*	-1%	1%
Cc1c(NC(=O)COc2cccc(Cl)c2Cl)c(=O)n(-c2ccccc2)n1C	0%	-13%	-13%	0%	-2%	·
Cc1ccn2cc(-c3ccc(Br)cc3)nc2c1	-2%	-39%	?	-27%	-4%	-59%
CCOc1ccc(CCNC(=O)c2cc(-c3ccccc3)c(N3CCOCC3)s2)cc1OCC	?	?	?	5%	-8%	-5%
N#CCCN(C(=O)c1ccc2c(=O)n3c(nc2c1)CCCCC3)c1ccccc1	-12%	-18%	19%	18%	-2%	-2%
COc1cc(NC(=O)CN2CCN(S(=O)(=O)c3ccc(C(C)C)cc3)CC2)cc(OC)c1	-16%	?	14%	31%	-2%	-53%
SMILES	AMA1-RON2 inh	Pf growth 48h	HCV inhibitor	Pf growth 96h	SARS PLP yeast	NS1 function inh
O=C(COC(=O)c1ccccc1S(=O)(=O)N1CCCCC1)NCC(F)(F)F	1%	-12%	-3%	13µM*	8%	0%
CN(CC(=O)Nc1ccccc1C(F)(F)F)C(=O)Cc1ccc(S(=O)(=O)N2CCOCC2)s1	1%	0%	9%	1%	18%	·
O=C(Nc1ncc(S(=O)(=O)c2ccc([N+](=O)[O-])cc2)s1)c1ccccc1F	3%	1%	-17%	10%	1%	-1%
O=C(CSc1nnc(COc2cccc3cccnc23)o1)N1CCc2ccccc21	0%	25%	2.2µM*	-2%	4%	-1%
Cc1cccc(-n2cc(CN3CCN(Cc4nccn4C)CC3)c(-c3cccc(F)c3)n2)c1	30%	3.3µM*	?	-11%	0%	-2%
COc1ccc(C2=NOC(Cn3nc(-c4ccccc4)cc3C(=O)NCc3ccccc3OC)C2)cc1 (configuration not stated)	4%	·	?	·	3%	·
CC(C)c1cc(NCC2CCCO2)n2c(nc3ccccc32)c1C#N (configuration not stated)	7%	6.6µM*	?	·	-8%	-33%
O=C(O)Cc1ccc(C(=O)c2cccs2)s1	2%	18%	15%	10µM*	7%	4%
O=C1CCCCc2sc(Br)c([N+](=O)[O-])c2N1	-13%	0%	?	0%	-1%	2%
CC1(C)CC(=O)C2=C(C1)OC(N)=C(C#N)C2c1cccc(OC(=O)c2ccco2)c1 (configuration not stated)	0%	-6%	20%	2.9µM*	8%	-29%
COc1ccccc1/C=C1\SC(=S)N(CCC(=O)Nc2cccc(O)c2)C1=O	2%	?	-19%	260%	-1%	-2%
N=c1n(CCCOc2ccccc2Cl)c2ccccc2n1CC(N)=O	-19%	?	-16%	?	1%	3%
O=C(CCN1C(=O)/C(=C\c2ccccc2Cl)SC1=S)N1CCN(c2ccccc2)CC1	-8%	36%	19%	?	1%	10%
COc1cc(C2c3[nH]c4ccccc4c3CCN2Cc2cn(C)nc2C)ccc1F (configuration not stated)	-9%	?	-5%	?	0%	-6%
CCCCN(CC)CCNC(=O)C1c2cc(OC)c(OC)cc2C(=O)N2CCc3ccccc3C12 (configuration not stated)	-4%	?	0%	10µM*	3%	4%

Bioassay records from PubChem BioAssay.
